In PubChem BioAssay AID2060323 (National Center for Advancing Translational Sciences (NCATS), 2025):
Results filed as inconclusive are left out. Unmarked numbers belong to inactive results. The source made the active and inactive calls. The call rests on the fitted dose curve; in most records, active means well fitted activation curve with a large enough effect; inconclusive means small, poorly fitted or top-dose-only effect; inactive means no such curve, though single readings can be large or run the other way.

Each compound was assayed against Cellular tumor antigen p53 (Homo sapiens) (UniProt P04637) (assay: Confirmatory qHTS for small molecule compounds that upregulate eGFP-tagged delta133p53alpha (in C-terminal) cells.). Conditions: delta133p53alpha-eGFP (C-terminal) reporter cells, GFP fluorescence upregulation; series mostly up to 57.5 µM; activation (upregulation): at the top concentration.
Description: Assay Development and Screening Technology
National Center for Advancing Translational Sciences (NCATS),
National Institute of Health (NIH), Rockville, Maryland
Cellular senescence (CS) is one of the hallmarks of aging and age-related diseases. Senescent cells are characterized by an irreversible growth arrest, an increase in senescence-associated beta-galactosidase (SA-beta-gal) activity and p16INK4a expression, an activation of the DNA damage response pathways, and the emergence of a senescence-associated secretory phenotype (SASP).
Delta133p53alpha, a human/primate-specific p53 protein isoform, delays or inhibits the induction of CS and SASP in various types of human cells, including progeria-derived fibroblasts, primary normal astrocytes, and CD8+ T lymphocytes. Induction of delta133p53alpha with small molecule compounds may provide therapeutic opportunities for inhibition of senescence/SASP-associated pathologies in progeria syndromes, astrocyte-mediated neuroprotection in neurodegenerative diseases, and possibly prevention and treatment of a wider range of senescence- and aging-associated diseases.
Here we report the development and validation of a cell-based quantitative high throughput screening (qHTS) assay in 1,536-well format. This qHTS assay uses the NCI-H358 cell line with doxycycline-inducible expression of enhanced green fluorescent protein (eGFP)-tagged delta133p53alpha, which allows efficient and highly quantitative measurement of the protein levels.
PROTOCOL TABLE (as described by Inglese J, Shamu CE and Guy RK. 2007)
SEQUENCE No. (e.g., 1, 2, 3, etc.); […] (e.g., Cells, Incubation, Reagent, etc.); VALUE; DESCRIPTION.
1; Cells; 4uL; 800 doxycycline treated cells / well in doxycycline-free media, 1536-well black, clear-bottom low base Aurora microplates.
2; Compounds; 23 nL; Kalypsis pin tool (Wako) equipped with 1536-well pin heads, 5-azacytidine positive control.
3; Incubation; 24 hr; 37C, 5% CO2; 95% relative humidity.
4; Aspiration; 1x; BioTek EL406 washer dispenser (Agilent).
5; Fixing; 3.5% paraformaldehyde, BioTek EL406 washer dispenser (Agilent).
6; Washing; 1x PBS; BioTek EL406 washer dispenser (Agilent).
7; Nuclei staining; 1:1000 dilution of Hoechst 33342 (Thermofisher), BioTek EL406 washer dispenser (Agilent).
8; Incubation; 20 min; in the dark at room temperature.
9; Washing; 2x, 1x PBS (ThermoFisher), BioTek EL406 washer dispenser (Agilent).
10; Reagent; 10 uL; 1x PBS per well, sealed with clear adhesive tape.
11; Detection; Fluorescence, Acumen eX3 laser scanning cytometer (STP Labtech), GFP filters […].
NOTES (numbers refer to sequence numbers above).
1. NCI-H358 cells expressing eGFP-tagged delta133p53alpha were grown in T75 culture flasks and treated with doxycycline for 24h, at 10 ng/ml for eGFP-D133p53a cells (N-terminal cell) and 100 ng/ml for D133p53a-eGFP cells (C-terminal cells). Cells were trypsinized, counted using a Counted 3 Automated Cell Counter (Thermo Fisher), and diluted to a concentration of 200,000 cells/ml. A Multidrop Combi Reagent Dispenser (ThermoFisher) was used to dispense 800 cells/well in […] of doxycycline-free media, into 1536-well black/clear bottom low base plates (AuroraMicroplates).
2. After plating cells, 23 nl of compound library, DMSO vehicle control or positive control (5-azacytidine) were transferred by Pin Tool (Wako). The plate map layout was the same for each plate: (column 1) non-doxycycline treated cells + DMSO vehicle control; (column 2) doxycycline treated cells + DMSO vehicle control baseline; (column 3) doxycycline treated cells + positive control 57.5 uM final concentration 5-azacytidine; (column 4) doxycycline treated cells + serial dilution of 5-azacytidine, 16-point 1:2 titration spanning 1.8 nM to […] final concentration; (columns 5-48) doxycycline treated cells + titration of library compounds.
3. Cells were incubated at 37 °C, 5 % CO2, 95% RH with breathable metal lid for 24h.
4-10. […]

Chain of Cellular tumor antigen p53 (Homo sapiens) (P04637 whole entry, looked up): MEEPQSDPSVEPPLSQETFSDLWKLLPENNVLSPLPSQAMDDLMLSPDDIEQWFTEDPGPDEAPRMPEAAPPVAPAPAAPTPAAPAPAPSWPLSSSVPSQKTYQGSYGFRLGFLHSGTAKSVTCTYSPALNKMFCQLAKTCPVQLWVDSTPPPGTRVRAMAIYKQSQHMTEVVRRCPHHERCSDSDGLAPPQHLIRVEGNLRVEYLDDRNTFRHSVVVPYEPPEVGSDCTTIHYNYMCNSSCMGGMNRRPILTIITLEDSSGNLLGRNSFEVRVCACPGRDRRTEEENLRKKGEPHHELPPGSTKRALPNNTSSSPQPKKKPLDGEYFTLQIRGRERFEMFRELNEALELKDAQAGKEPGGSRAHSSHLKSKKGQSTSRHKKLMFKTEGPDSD

SMILES | Potency | activation (upregulation) [%]
Cc1c2ccncc2c(C)c2c1[nH]c1ccccc12 | 3.06 µM (active) | –
CP(=O)(O)C1=CCNCC1 | – | -6.67
CC(=O)[C@H]1CC[C@H]2[C@@H]3CC[C@H]4C[C@](C)(O)CC[C@]4(C)[C@H]3CC[C@]12C | – | 25.2
CCn1cnc2c(Nc3cccc(Cl)c3)nc(N[C@@H]3CCCC[C@@H]3N)nc21 | 9.68 µM (active) | –
O=C1/C(=C\c2ccccc2)C[C@@]2(O)[C@H]3Cc4ccc(O)c5c4[C@@]2(CCN3CC2CC2)[C@H]1O5 | 15.3 µM (active) | –
CC1=NN=C(c2ccc(N)cc2)c2cc3c(cc2C1)OCO3 | 34.3 µM (active) | –
CC1(C(=O)O)C2CCC(O2)C1(C)C(=O)O (centres undefined) | – | 47.5
c1ccc2c(c1)[I+]c1ccccc1-2 | 19.3 µM (active) | –
N[C@H](CCCCCP(=O)(O)O)C(=O)O | – | 0.294
CC[C@@]1(O)C(=O)OCc2c1cc1n(c2=O)Cc2cc3ccccc3nc2-1 | 1.72 µM (active) | –
CCS(=O)(=O)Nc1cccc(C(=C2CCCCC2)c2cnc[nH]2)c1 | – | -16.3
c1ccc2c(c1)OCC(C1=NCCN1)O2 (centres undefined) | – | 18.9
C[C@]12Cc3cn4c(nc3C=C1CCC1C2CC[C@@]2(C)[C@H]1CC[C@@]2(O)C#N)nc1ccccc14 (some centres undefined) | 19.3 µM (active) | –
CN1C2CCC1CC(OC(c1ccccc1)c1ccccc1N)C2 (centres undefined) | – | -13.1
